Among the data in PubChem BioAssay (Tox21) are Potency values, retold here.

A short description of assay [1]: qHTS assay to identify small molecule antagonists of the estrogen related receptor (ERR) signaling pathway - cell viability counter screen (AID 1224818). Also: series mostly up to about 46 µM. A digest of the protocol: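 Cytotoxicity check run alongside the ERR antagonist screen: cells exposed to test compounds 17.5 h at 37 C, viability taken as CellTiter-Fluor fluorescence intensity.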
Assay [2] in a line: qHTS assay to identify small molecule antagonists of the estrogen related receptor (ERR) signaling pathway (AID 1224819; also: nearly all actives have a fitted effect of over 50% in size; also: potency is read from the fitted curve at half-maximal effect). The essentials: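 ERR reporter cells were plated at 2,000 cells/well and left 6 h at 37 C/5% CO2 before pin-tool transfer of compounds in DMSO. After 18 h at 37 C, One-Glo was added and luminescence was read 30 min later at room temperature.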
Background: qHTS replaces the single test concentration by a dilution series.

The test system of assay [3] is estrogen-related receptor alpha (ERRalpha) with PGC-1alpha coactivator, human. Put plainly: qHTS assay to identify small molecule antagonists of the estrogen related receptor signaling pathway with the pleiotropic PPARgamma coactivator (PGC) (AID 1224821; calls by dose curve;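 also: series mostly up to about 46 µM; lower luminescence signal means antagonism of PGC/ERR signalling; nearly all actives have a fitted effect of over 50% in size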). The essentials:
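A PGC/ERR cell line supplied by NTP is seeded, allowed 6 h at 37 C, and treated with test compounds in DMSO for 18 h. Signal is then measured as luciferase luminescence using One-Glo.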

The nature of assay [4]: qHTS assay to identify small molecule antagonists of the estrogen related receptor signaling pathway with the pleiotropic PPARgamma coactivator (PGC) cell viability counter screen (AID 1224822; also: series mostly up to about 46 µM). The essentials:
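Viable cell signal (CellTiter-Fluor, 30 min, 37 C/5% CO2) was measured in PGC/ERR cells after a 17.5 h compound incubation.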

A short description of assay [5]: qHTS assay to identify small molecule agonists of the estrogen related receptor signaling pathway with the pleiotropic PPARgamma coactivator (PGC) (AID 1224823). A digest of the protocol: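 Compounds dissolved in DMSO are added by pin tool to PGC/ERR cells that have settled for 6 h, and incubation continues 18 h at 37 C. Reporter output is measured as One-Glo luminescence.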

The nature of assay [6]: qHTS assay to identify small molecule agonists of the estrogen related receptor (ERR) signaling pathway (AID 1224820). A digest of the protocol: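 An ERR cell line provided by NTP was seeded at 2,000 cells per well and allowed to settle for 6 h before compounds in DMSO were added. After 18 h at 37 C, luciferase activity was measured by One-Glo luminescence.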
The nature of assay [7]: qHTS assay to identify small molecule antagonists of the estrogen related receptor (ERR) signaling pathway from Tox21 library - cell viability counter screen (AID 1224834). Also: nearly all actives have a fitted effect of over 30% in size. A digest of the protocol:
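In this quantitative HTS format, ERR cells receive compounds in DMSO and are incubated for 17.5 h at 37 C. Live-cell protease activity is then detected with CellTiter-Fluor.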

The nature of assay [8]: qHTS assay to identify small molecule antagonists of the estrogen related receptor signaling pathway with the pleiotropic PPARgamma coactivator (PGC) from Tox21 10K library - cell viability counter screen (AID 1224840; active = well fitted cell-killing curve with a large enough effect in the repeat runs, not every such curve was filed as active; also: nearly all actives have a fitted effect of over 40% in size). A digest of the protocol: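 Viability counter screen, PGC/ERR cells: 17.5 h compound exposure at 37 C, CellTiter-Fluor fluorescence endpoint.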
Assay [9] can be described thus: qHTS assay to identify small molecule agonists of the estrogen related receptor signaling pathway with the pleiotropic PPARgamma coactivator (PGC) from Tox21 10K library (AID 1224842). Also: nearly all actives have a fitted effect of over 15% in size. The essentials: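 Luminescence from One-Glo (30 min, room temperature) measured after PGC/ERR cells had 18 h at 37 C with pinned compound (23 nL in DMSO). Cells had been seeded at 2,000 per well and pre-incubated 6 h.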

A short description of assay [10]: qHTS assay to identify small molecule antagonists of the estrogen related receptor (ERR) signaling pathway from Tox21 library (AID 1224848). Also: nearly all actives have a fitted effect of over 50% in size. A digest of the protocol:
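Luciferase luminescence (ONE-Glo, 30 min room temperature) was the read-out. Cells of the NTP-supplied ERR line, 2,000 per well, were given 6 h at 37 C before compound addition in DMSO and 18 h exposure at 37 C.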

In assay [11] the target is Acetylcholinesterase (Homo sapiens) (UniProt P22303). The assay is described as follows: Acetylcholinesterase (AChE) small molecule antagonists: colormetric cell-based qHTS assay (AID 1347395; calls by dose curve; also: nearly all actives have a fitted effect of over 30% in size). A digest of the protocol:
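Colorimetric readout: DTNB quantifies thiocholine from acetylthiocholine hydrolysed by endogenous AChE of SH-SY5Y cells (2,000/well, plated overnight). Compound pretreatment 30 min, substrate incubation 90 min, both 37 C.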

The target is the same in assay [12]. The assay is described as follows: Acetylcholinesterase (AChE) small molecule antagonists: enzyme-based qHTS assay (AID 1347397; calls by dose curve; also: nearly all actives have a fitted effect of over 55% in size). As to conditions: Potency: AChE enzyme activity inhibition; outcome: AChE enzyme activity inhibition. A digest of the protocol: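 Colorimetric DTNB readout of acetylthiocholine hydrolysis, 10 min at room temperature, after 30 min room-temperature exposure of 50 mU/mL recombinant human enzyme to compound; DMSO vehicle control.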

Assay [13] has the same target. Put plainly: Acetylcholinesterase (AChE) small molecule antagonists: fluorescence cell-based qHTS assay (AID 1347398; calls by dose curve; also: nearly all actives have a fitted effect of over 50% in size). The following applies: Potency: AChE activity; outcome: AChE activity. A digest of the protocol: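 Cellular AChE activity read as thiocholine from acetylthiocholine hydrolysis, detected by Thiolite Green fluorescence at 490/520 nm after 40 min at room temperature. Compounds were pre-incubated 30 min at 37 C on adherent SH-SY5Y cells.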

The target is the same in assay [14]. Put plainly: Acetylcholinesterase (AChE) small molecule antagonists: enzyme-based qHTS assay with human liver microsomes (AID 1347399; calls by dose curve; also: nearly all actives have a fitted effect of over 60% in size). As to conditions: Potency: qHTS inhibition; outcome: qHTS inhibition. A digest of the protocol:
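Recombinant human AChE (50 mU/mL in the enzyme mix) and human liver microsomes (0.25 mg/mL final) were preincubated with compound and NADPH (0.25 mg/mL final) for 30 min at 37 C. Acetylthiocholine/DTNB was then added; thiocholine was read colorimetrically after 10 min at room temperature.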

Unmarked numbers belong to inactive results. Results filed as inconclusive are left out. Activity calls are given as the source filed them. Unless noted, calls follow the shape of the dose curve; as a rule, active = well fitted curve in the direction sought with a large enough effect in the repeat runs; inconclusive = weak or mixed curves; inactive = no such curve, though single readings can be large; an effect the other way counts as inactive or inconclusive.

Sequence of Acetylcholinesterase (Homo sapiens) (P22303 whole entry, looked up): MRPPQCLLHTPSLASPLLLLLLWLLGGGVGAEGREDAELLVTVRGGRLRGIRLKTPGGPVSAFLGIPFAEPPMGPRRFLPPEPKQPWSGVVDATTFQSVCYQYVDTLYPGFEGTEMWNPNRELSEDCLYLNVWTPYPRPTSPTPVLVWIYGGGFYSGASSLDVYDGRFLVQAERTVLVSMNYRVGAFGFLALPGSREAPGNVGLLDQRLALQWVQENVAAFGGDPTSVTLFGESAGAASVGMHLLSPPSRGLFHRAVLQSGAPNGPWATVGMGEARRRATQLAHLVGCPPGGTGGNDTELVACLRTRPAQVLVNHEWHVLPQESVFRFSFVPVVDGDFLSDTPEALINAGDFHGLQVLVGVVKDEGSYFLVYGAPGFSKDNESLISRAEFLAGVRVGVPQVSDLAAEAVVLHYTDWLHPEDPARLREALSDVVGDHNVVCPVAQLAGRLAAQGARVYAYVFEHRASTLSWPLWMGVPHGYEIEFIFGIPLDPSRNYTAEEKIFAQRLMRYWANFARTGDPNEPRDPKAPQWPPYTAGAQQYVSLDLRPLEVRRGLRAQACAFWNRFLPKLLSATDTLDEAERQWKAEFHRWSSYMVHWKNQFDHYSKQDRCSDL

Take `C[C@H](N)CN1CCc2ccc(Br)cc21`: the Potency result in [1], in assay [2], in assay [3], in assay [4] and in assay [5] was “inactive” each time.
On to `N=C(N)c1ccc(CS(=O)(=O)F)cc1`, for which the Potency entry in [1], in [2], in assay [6], in assay [3], in assay [4] and in assay [5] was “inactive” throughout.
For `CC1=NN=C(c2ccc(N)cc2)c2cc3c(cc2C1)OCO3`, the Potency result in assay [1], in assay [2], in [6], in assay [3], in assay [4] and in assay [5] was “inactive” in each case.
For `CC[C@@]1(O)C(=O)OCc2c1cc1n(c2=O)Cc2cc3ccccc3nc2-1`, the Potency entry in assay [1], in assay [6], in [4] and in assay [5] was “inactive” in each case. Moreover, the Potency in assay [2] is 123 nM (active).
In the case of `CN(N=O)c1cc(O)ccc1O`, the Potency result in assay [1], in assay [2], in assay [4] and in assay [5] was “inactive” in each case.
Turning to `CCn1cc(C(=O)O)c(=O)c2ccc(C)nc21`, the Potency result in assay [1], in [2], in assay [6], in assay [3], in assay [4] and in [5] was “inactive” in each case. Besides, the Potency result in [7], in [8], in assay [9], in [10], in assay [11] and in [12] was “inactive” throughout. In assay [13], the Potency entry is “inactive”.
Turning to `C[C@H]1C2Cc3ccc(O)cc3[C@@]1(C)CCN2CC1CC1`, the Potency entry in [1], in assay [2], in assay [6], in [3], in assay [4] and in assay [5] was “inactive” throughout.
With `CC(N)C(=O)OC(C)(C)Cc1ccc(Cl)cc1` (centres undefined), the Potency result in assay [1], in [2], in assay [6], in assay [3], in assay [4] and in assay [5] was “inactive” in each case. Also, the Potency result in assay [7], in [8], in [9], in assay [10], in [11] and in [12] was “inactive” throughout. The Potency entry in assay [13] and in assay [14] was “inactive” in each case.
